# Sampled rows, rich in hits. Any-hit rate of the full collection: about 2.3%.
# HTR1A agonist: human 5-HT1a receptor agonists, primary screen, cell-based, CHO, Ga15 NFAT-bla reporter | 5-hydroxytryptamine receptor 1A (Homo sapiens), P08908 | CHO 5-HT1a Ga15 NFAT-bla reporter, FRET ratio; 0% basal, 100% maximal reference agonist | activation, % at 10 µM | 65,000 compounds, 0.56% hits;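 active = activation above the screen-wide mean activation plus 3 SD, cut at about 19% in these data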
# 5-HT1A blocker: human 5-HT1a receptor antagonists, primary screen, cell-based, CHO, Ga15 NFAT-bla reporter; inhibition, % at 10 µM; 5-hydroxytryptamine receptor 1A (Homo sapiens), P08908; 62,000 compounds, 0.68% hits; CHO 5-HT1a Ga15 NFAT-bla reporter, antagonist mode;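 active = inhibition above the mean of all tested compounds plus 3 SD, cut at about 43% in these data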;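 also: receptor stimulated by 5-CT agonist at 100 nM near EC80; beta-lactamase reporter measured by ratiometric fluorescence of a cleavable substrate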
# 5HT1E ag: 5-HT1E receptor agonists, primary screen, cell-based, HTS; 5-hydroxytryptamine receptor 1E (Homo sapiens), P28566; CHO 5-HT1E Ga15 NFAT-bla reporter, FRET; 0% DMSO wells, 100% control agonist wells; activation, % at 6 µM; 65,000 compounds, 0.69% hits;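 active = activation above a set limit, the screen-wide mean activation plus 3 SD, cut at about 8.5% in these data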
# Target sequence (P28566 whole entry, looked up): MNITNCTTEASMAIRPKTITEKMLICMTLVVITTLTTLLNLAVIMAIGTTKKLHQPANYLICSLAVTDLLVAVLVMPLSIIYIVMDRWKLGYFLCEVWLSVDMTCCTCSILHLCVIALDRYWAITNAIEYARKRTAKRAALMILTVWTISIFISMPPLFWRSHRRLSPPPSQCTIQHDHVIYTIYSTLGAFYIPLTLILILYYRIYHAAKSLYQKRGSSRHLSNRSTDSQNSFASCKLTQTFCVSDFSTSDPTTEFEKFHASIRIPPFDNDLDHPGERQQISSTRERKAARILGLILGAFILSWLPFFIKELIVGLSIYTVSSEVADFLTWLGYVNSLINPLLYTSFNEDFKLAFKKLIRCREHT
# Htt clearance: clearance of mutant huntingtin inclusions, primary screen, imaging, HeLa Exon1htt(103Q)mCFP, confocal imaging; aggregate imaging; zero = plate's median compound well; inhibition, % at 1.5 µM; 47,000 compounds, 0.42% hits; AID 853, 2007;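 active = inhibition of aggregate fluorescence above about 70%, also judged a hit by eye on the cell image, limit read from the data, passing the limit was not always enough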;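 also: cells exposed to compound for three days before fixation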
# HTR1E antagonist: 5-HT1E receptor antagonists, primary screen, cell-based, HTS; CHO 5-HT1E Ga15 NFAT-bla reporter, FRET, antagonist; inhibition, % at 6 µM; 65,000 compounds, 0.99% hits; AID 571, 2007;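 active = inhibition above a set limit, the mean inhibition across every tested compound plus 3 SD, cut at about 29% in these data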;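 also: signal is the 460 over 535 nm emission ratio of beta-lactamase substrate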
# Hits are given with their value; - = inactive; . = not tested or not shown.
SMILES,HTR1A agonist,5-HT1A blocker,5HT1E ag,Htt clearance,HTR1E antagonist
CCCC(=O)Nc1cccc(NC(=O)c2ccc3c(c2)OCO3)c1,-,-,13.7,.,-
CCOc1ccccc1N1CCN(Cc2ccc(OC)c(OC)c2)CC1,-,57,20,.,-
O=S(=O)(NC1CC1)c1ccc(S(=O)(=O)N2CCCC3(CCCCC3)C2)cc1,-,-,-,-,29
COc1ccc(C2=Nn3c(nnc3-c3ccccn3)SC2)cc1,-,.,-,-,-
O=C(NCCc1c[nH]c2ccccc12)C1CCN(c2nnc(N3CCCC3=O)s2)CC1,-,-,46,-,-
CCOc1ccc(C2=Nn3c(nnc3-c3ccccc3OC)SC2)cc1,-,.,-,-,75.4
CCOC(=O)N=S(=O)(Oc1ccc([N+](=O)[O-])cc1)c1ccccc1 (stereo unspecified),.,.,.,78.3,.
CCn1c2ccccc2c2cc(Nc3cc(C)nc4ncnn34)ccc21,-,72,-,.,70
Cc1ccc(-c2ccc(S(=O)(=O)N3CCN(C)CC3)cc2)cc1,-,-,-,.,-
COc1ccccc1N1CCN(CC(=O)c2ccc3ccn(C(C)=O)c3c2)CC1,-,-,30,-,-
O=C(c1ccco1)c1nnn(Cc2ccccc2)c1-c1ccccc1,-,-,-,.,-
Cc1ccc2c(c1)c1c(n2CC(O)Cn2c(C)nc3ccccc32)C(=O)CCC1 (stereo unspecified),73,-,-,.,-
COc1ccccc1N1CCN(CC(O)COc2c(OC)cccc2OC)CC1 (stereo unspecified),-,95,-,-,-
COc1cccc(CN(Cc2cccnc2)S(=O)(=O)c2ccc(-n3cnnn3)c(C)c2)c1OC,-,-,-,-,-
Cc1ccccc1OCCCn1c(=O)sc2ccccc21,.,.,.,-,.
O=c1c2ccccc2c2ccccc2c(=O)n1CC1CCCO1 (stereo unspecified),-,-,-,-,35
O=C(CSc1nc2ccccc2o1)NCCOc1ccccc1,-,-,-,-,-
N=c1c(C(=O)NCc2ccco2)cc2c(=O)n3ccccc3nc2n1Cc1ccc(Cl)cc1,27,-,-,-,-
Cc1ccc(CNC(=O)c2cc3c(=O)n4ccccc4nc3n(CC3CCCO3)c2=N)cc1 (stereo unspecified),32,.,-,.,-
COC(=O)c1cc(Nc2ncnc3c2cnn3-c2ccccc2)cc(C(=O)OC)c1,-,-,-,.,-
C=CCNC(=O)C1CC(=O)N(c2ccc(OCC(=O)Nc3ccccc3)cc2)C1 (stereo unspecified),-,-,-,-,-
O=C1CSC(c2ccccc2F)N1CCN1CCCCC1 (stereo unspecified),-,-,-,-,-
COc1ccccc1N1CCN(CCc2n[nH]c(=S)n2-c2ccccc2)CC1,-,69,30,.,-
COc1ccccc1N1CCN(C(c2ccc(F)cc2)c2nnnn2C(C)C)CC1 (stereo unspecified),-,43,-,.,-
COc1cc(OC)c(OC)cc1CN1CCN(c2ccccc2OC)CC1,-,46,23,-,-
SMILES,HTR1A agonist,5-HT1A blocker,5HT1E ag,Htt clearance,HTR1E antagonist
O=C(c1ccco1)N1CCC(c2ccccc2)C1 (stereo unspecified),-,-,-,-,-
CCOc1ccc(Br)cc1CC(=O)O,-,.,-,75,-
Cc1cccc(-n2c(SCC(=O)Nc3nonc3C)nnc2-c2ccoc2C)c1,34.5,-,-,-,-
CCN(Cc1ccccc1)C(c1cccc(C#N)c1)c1nnnn1C(C)(C)C (stereo unspecified),-,44.2,-,.,-
CCCOC(=O)c1ccc(Nc2cc(C)nc3ncnn23)cc1,105,-,-,.,-
N=c1c(S(=O)(=O)c2ccc(Cl)cc2)cc2c(=O)n3ccccc3nc2n1CCN1CCOCC1,24,-,-,.,-
Nc1nonc1-c1nc2ccccc2n1Cc1ccccc1,-,56,-,-,-
COc1ccc(OC)c(CCNC(=O)C2CCN(c3nnc(-n4cccc4)s3)CC2)c1,-,-,-,.,-
COC(=O)c1ccccc1NC(=O)CN1CCC(NC(=O)c2ccccc2C)CC1,-,-,-,-,-
CC(=O)C1=C(O)C(=O)N(CC(=O)O)C1c1ccccc1Cl (stereo unspecified),-,-,-,-,-
CCn1c(SCC(=O)NC2CCCCC2)nc2c(c1=O)SC(C)C2 (stereo unspecified),-,-,-,.,-
COc1cc(C(Nc2ccccn2)c2ccc3ccc(C)nc3c2O)cc(OC)c1O (stereo unspecified),-,-,-,.,-
Cc1ccc(-c2nnn(CC(=O)N(c3ccc(F)cc3)C(C(=O)NC3CCCC3)c3ccco3)n2)o1 (stereo unspecified),-,-,-,.,-
Cc1cc(NC(=O)CSc2nc(-c3cccs3)cc(C(F)(F)F)n2)no1,-,-,-,.,59
O=C(COC(=O)CCC1CCCC1)Nc1ccc(Cl)cn1,-,-,59.0,-,-
COc1ccccc1C(=O)NC(=Nc1nc2ccccc2o1)NC(=O)c1ccccc1OC,-,.,-,-,41
CC(C)n1c(=N)c(C(=O)NCCc2ccccc2)cc2c(=O)n3ccccc3nc21,52,-,13,.,-
N/C(=N\OS(=O)(=O)c1ccc(Br)cc1)c1ccncc1,.,.,.,-,.
CCOC(=O)C1CCN(CC(=O)Nc2c(C(=O)OC)[nH]c3ccccc23)CC1,-,-,-,-,-
Cc1nn(C(=O)CCCC(=O)n2nc(C)c(Cl)c2C)c(C)c1Cl,-,-,-,-,-
Cc1ccc(C(OC(=O)c2ccco2)C(=O)NC2CCCCC2)cc1 (stereo unspecified),.,.,.,-,.
CCn1c(SCC(=O)NCC2CCCO2)nc2c(c1=O)SC(C)C2 (stereo unspecified),19,-,-,.,-
Cc1nn(-c2ccc(F)cc2)c2nc(N)c(C#N)c(-c3cccs3)c12,-,-,-,-,36
CCCn1c(NC(=O)c2ccccc2)nc2ccccc21,-,-,-,-,-
N/C(=N\c1nc2ccccc2o1)NC(=O)c1ccccc1NC(=O)c1ccccc1,-,.,-,-,-
SMILES,HTR1A agonist,5-HT1A blocker,5HT1E ag,Htt clearance,HTR1E antagonist
CCNc1nc(C)nc2c1oc1ccccc12,-,-,-,.,-
Cc1cc(NC(=O)CCCS(=O)(=O)c2nc(-c3cccs3)cc(C(F)(F)F)n2)no1,-,98,-,-,30
COc1ccc(N2CC(O)=C(c3nc4ccccc4s3)C2=N)c(OC)c1,-,-,-,.,-
CC(C)(C)NC(=O)C(c1ccco1)N(C(=O)Cn1nnc(-c2ccc(F)cc2)n1)c1cccc(F)c1 (stereo unspecified),-,-,10,.,-
CCOC(=O)c1cc2ccc(OC(=O)c3ccco3)cc2oc1=O,296,-,81,-,-
CC(=O)N1CCc2cc(S(=O)(=O)NCCCN3CCN(Cc4ccccc4)CC3)ccc21,-,-,35,.,-
Cc1sc2ncnc(SCC(=O)NC(=O)NCc3ccco3)c2c1C,98.4,-,-,-,-
